# In ChEMBL document CHEMBL1157539, “Thousands of chemical starting points for antimalarial lead identification” (Nature, 2010):
# Several values for one entry are separate records, joined by “and”; a condition that tells them apart may be missing. Equal values may be shown once. The full ranking holds about 13,000 compounds; the median of “IFI” is about 4, and the highest 2% start at about 17. The sample as a whole holds a higher share of the highest values than the screen did.
# Assay: GSK_TCMDC: Inhibition Frequency Index (IFI). The number of non-kinase HTS assays where a compound showed > 50 % inhibition, expressed as a percentage of the number of such assays in which the compound was tested
# Type: functional
row,Compound,IFI
1,O=C1c2ccccc2CCC1CCN1CC=C(c2c[nH]c3ccccc23)CC1 (stereo not given),2.92%
2,COC(=O)c1ccc(CC(C)NCC(O)c2cccc(OCc3ccccc3)c2)cc1 (stereo not given),5.76%
3,O=C(NCc1ccccc1)c1nn(CCCN2CCC3(CC2)C(=O)NCN3c2ccccc2)cc1-c1ccc(Cl)c(Cl)c1,24.3%
4,O=C(Nc1cc(C(F)(F)F)cc(C(F)(F)F)c1)c1cc(Cl)ccc1O,33.3%
5,CC(Cc1ccc(OCCCCOc2ccccc2)cc1)NCCCn1ccnc1 (stereo not given),32.6%
6,Cc1ccc(CC(C)NC[C@H](O)c2cccc(Cl)c2)cc1 (stereo not given in full),4.38% and 0.72%
7,O=C(c1cc(C(=O)NCc2ccc(Cl)cc2)c(=O)n(Cc2ccc(Cl)cc2)c1)c1cc(Cl)ccc1O,0%
8,CCCCCc1cc(O)c2c(c1)OC(C)(C)CC2C1=CCN(Cc2ccccc2)CC1 (stereo not given),2.86%
9,CC(Cc1ccc(OCc2ccccc2)cc1)NCC(O)c1cccc(Cl)c1 (stereo not given),15.6%
10,CC(Cc1ccc(OCCOc2ccccc2)cc1)NCC(O)c1cccc(Cl)c1 (stereo not given),6.38%
11,O=C(NCc1ccc(S(=O)(=O)N2CCC(CN3CCC(c4c[nH]c5ccccc45)CC3)CC2)s1)c1ccccc1,6.85%
12,Cc1csc(-c2ccc3[nH]cc(C4=CCN(C)CC4)c3c2)n1,0%
13,CC(Cc1ccc(OC2CCCCC2)cc1)NCC(O)c1cccc(Cl)c1 (stereo not given),21.7%
14,COc1cccc(O)c1CNCC(O)c1cccc(C(F)(F)F)c1 (stereo not given),0.78%
15,CCOC(=O)c1c(CN2CCN(C)CC2)n(Cc2ccccc2)c2cc(Br)c(O)cc12,5.56%
16,COc1cccc(C(=O)C2CC2CN2CC=C(c3c(C)[nH]c4ccccc34)CC2)c1 (stereo not given),3.74%
17,Cc1cc(NC(=O)[C@@H](Nc2ccc(C#N)c3ccccc23)C2CCCCC2)ccc1F,3.85%
18,O=C(/C=C/c1ccccc1Cl)NC1CCC(CN2CCC(c3c[nH]c4ccccc34)CC2)CC1 (stereo not given),5.04% and 6.94%
19,C[C@H](Cc1ccc(OCCCCCCOc2ccccc2)cc1)NC[C@H](O)c1cccc(Cl)c1,7.64%
20,CC(Cc1ccc(OCCCCOc2ccccc2)cc1)NCCCN1CCOCC1 (stereo not given),30.1%
21,COc1ccc(N(c2nc(-c3cc(Cl)ccc3Cl)cs2)C2CCNCC2)cc1,23.1%
22,CC(Cc1ccc(NC(=O)[C@H](C)NCCc2cccc(Cl)c2)cc1)NCCc1cccc(Cl)c1 (stereo not given in full),9.35%
23,CNCCN(C)C(=O)Oc1c(Br)c(C)nc(C)c1-c1ccc(Oc2ccc(OC(F)(F)F)cc2)cc1,12.4%
24,CC(Cc1ccc(Oc2ccc(Cl)cc2)cc1)NCC(O)c1cccc(Cl)c1 (stereo not given),7.3%
25,CC(Cc1ccc(NC(=O)CCCc2ccccc2)cc1)NCCc1cccc(Cl)c1 (stereo not given),4.29%

row,Compound,IFI
1,CCC1(C)N=C(N)N=C(N)N1c1ccc(Cl)cc1 (stereo not given),0%
2,Cc1nc(C)c(-c2ccc(Oc3ccc(OC(F)(F)F)cc3)cc2)c(OC(=O)N(CCNC(C)C)C(C)C)c1Br,18%
3,CC(=O)N(Cc1cccc(-c2cccc(CNCc3ccc4c(c3)OCO4)c2)c1)C1CCN(Cc2ccccc2)CC1,4.51%
4,CNCCCN(C)C(=O)Oc1c(Br)c(C)nc(C)c1-c1ccc(Oc2ccc(OC(F)(F)F)cc2)cc1,7.41%
5,COc1ccc(F)cc1-c1csc(N(c2ccc(F)cc2)C2CCNCC2)n1,14.4%
6,CC(Cc1ccc(OCCCCOc2ccccc2)cc1)NCCc1ccccc1Cl (stereo not given),28%
7,COc1cccc(CN2CCC(CCOC(c3ccccc3)c3ccccc3)CC2)c1O,3.1%
8,O=C1NCN(c2ccc(O)cc2)C12CCN(CCCC(c1ccc(F)cc1)c1ccc(F)cc1)CC2,4.32%
9,CCCCCOc1ccc(CC(C)NCC(O)c2cccc(Cl)c2)cc1 (stereo not given),4.86%
10,CC(Cc1ccc(OCCCCOc2ccccc2)cc1)NCCC1CCCN1C (stereo not given),32.5%
11,O=C1Nc2cccc3c2C1(CCCCN1CC=C(c2c[nH]c4ncccc24)CC1)CCC3 (stereo not given),4.41%
12,COc1cccc(CCNC(C)Cc2ccc(OCCCCOc3ccccc3)cc2)c1 (stereo not given),31%
13,c1ccc(C(OCCC2CCN(Cc3cccc4cccnc34)CC2)c2ccccc2)cc1,3.1%
14,CC(Cc1ccc(OCc2ccc(CCN(C)C)cc2)cc1)NCCc1cccc(Cl)c1 (stereo not given),5.84%
15,O=C(Nc1ccc(Cl)c(Cl)c1)N1CCC(CN2CCC(c3c[nH]c4ccccc34)CC2)CC1,4.23%
16,CN(c1cc(NC(=O)c2cccs2)ccn1)C1CCN(Cc2ccccc2)CC1,2.78%
17,N#Cc1c(F)cc(N2CCC(NCC[C@H](N)Cc3ccc(F)c(F)c3)CC2)cc1F,21.9%
18,CC(=O)C1(c2ccccc2)CCN(CCC(NC(=O)c2cc(C(F)(F)F)cc(C(F)(F)F)c2)c2ccc(Cl)c(Cl)c2)CC1 (stereo not given),1.45%
19,O=C(NC1CCC(CN2CCC(c3c[nH]c4ccccc34)CC2)CC1)c1cc2cccc([N+](=O)[O-])c2[nH]1 (stereo not given),3.65%
20,CCCCCCCCNCC(O)c1ccc(Cl)c(Cl)c1 (stereo not given),11.1%
21,CC(Cc1ccc(OCCOc2ccccc2)cc1)NCC(O)c1cccc(C(F)(F)F)c1 (stereo not given),2.9%
22,CC[C@H]1CN2CC[C@H]1C[C@H]2[C@H](O)c1cc(-c2ccccc2C)nc2ccc(OC)cc12,5.44%
23,CNCCCCCCOc1ccc(CC(C)NCC(O)c2cccc(C(F)(F)F)c2)cc1 (stereo not given),7.8%
24,CC(C)CNCc1ccc(-c2cccc(CN(C(=O)CCC3CCCC3)C3CCN(Cc4ccccc4)CC3)c2)cc1,9.29%
25,O=C(/C=C/c1ccccc1Cl)NC1CCC(CN2C3CCC2CC(c2c[nH]c4ccccc24)C3)CC1 (stereo not given),6.38%

row,Compound,IFI
1,CC[C@H]1CN2CC[C@H]1C[C@H]2[C@H](O)c1cc(N2CCCC(CO)C2)nc2ccc(OC)cc12 (stereo not given in full),0%
2,CC(=O)Nc1ccc2[nH]cc(C3CCN(CC4CCN(C(=O)/C=C/c5ccc(Cl)c(Cl)c5)CC4)CC3)c2c1,1.46%
3,COc1cc(NC(=O)c2nn(CCCN3CCC4(CC3)C(=O)NCN4c3ccccc3)cc2-c2ccc(Cl)c(Cl)c2)cc(OC)c1OC,15.4%
4,CC(Cc1ccc(Oc2ccccc2)cc1)NCC(O)c1cccc(C(F)(F)F)c1 (stereo not given),4.96%
5,COc1ccc(C2CNCc3c2cc(OC)c(OC)c3Cl)cc1 (stereo not given),2.94%
6,CN(C(=O)OCc1ccccc1)C1CCC(CCN2CCC3(CC2)C(=O)NCN3c2cccc(C(F)(F)F)c2)(c2ccccc2)CC1 (stereo not given),8.63%
7,CN1C2CCC1c1cc(NC(=O)c3cc(-c4ccc(Cl)cc4)cs3)ccc12 (stereo not given),13.3%
8,COC(C(=O)OCCC1CCCN1C)(c1ccccc1)C1CCCCC1 (stereo not given),1.45%
9,CC(Cc1ccc(NC(=O)CCNCc2ccccc2)cc1)NCCc1cccc(Cl)c1 (stereo not given),32.4%
10,Fc1ccc(N(c2nc(-c3cc(F)cc(C(F)(F)F)c3)cs2)C2CCNCC2)cc1,17.1%
11,C[C@H](Cc1ccc(OCCCCCCOc2ccccc2)cc1)NC[C@@H](O)c1cc(Br)no1,13.5%
12,O=C(C=Cc1ccc(F)c(Br)c1)N1CCC(CN2CCC(c3c[nH]c4ccccc34)CC2)CC1,6.62%
13,N[C@@H](CCN1CCC(c2cccc(O)c2)CC1)Cc1ccc(F)c(F)c1,12.1%
14,CN(C)CCc1c[nH]c2ccc(C(=O)Nc3ccc(-c4ccncc4)cc3)cc12,5.19%
15,COc1ccc(C=CC(=O)NC2CCC(CN3CCC(c4c[nH]c5ccccc45)CC3)CC2)cc1 (stereo not given),7.19% and 5.04%
16,O=C(Nc1ccccc1C(F)(F)F)NC1CCC(CN2CCC(c3c[nH]c4ccccc34)CC2)CC1 (stereo not given),4.29% and 2.14%
17,COc1cccc(CC(C)NCC(O)c2cccc(Cl)c2)c1 (stereo not given),1.44%
18,O=C(c1cc(C(F)(F)F)cc(C(F)(F)F)c1)N1CCC(CCN2CCC3(CC2)C(=O)NCN3c2ccccc2)CC1Cc1ccc(Cl)c(Cl)c1 (stereo not given),20%
19,O=C(C=Cc1ccc(Br)cc1)NC1CCC(CN2CCC(c3c[nH]c4ccccc34)CC2)CC1 (stereo not given),6.38%
20,CCCCCCC(C)(C)c1cc(O)c2c3c(c(=O)oc2c1)CCN(Cc1ccccc1)C3,2.22%
21,COC(C(=O)OCCC1CCCN1C)(c1ccccc1)c1ccccc1 (stereo not given),2.19%
22,CC1CN=C(Nc2ncc(Cl)cc2Cl)N1 (stereo not given),0.7%
23,Cn1nc(C(F)(F)F)cc1-c1ccc(C(=O)NC2CCC(CN3CCC(c4c[nH]c5ccccc45)CC3)CC2)s1 (stereo not given),6.16%
24,CN1CC=C(c2c[nH]c3ccc(Sc4ccccc4)cc23)CC1,3.7%
25,CC(Cc1ccc(OCCCCOc2ccccc2)cc1)NCCCc1nc2ccccc2[nH]1 (stereo not given),33.3%
